Screening data as filed in PubChem.
Most compounds without a hit are left out; they make up all but 2.1% or so of the library.
BaF3 tox: parental Ba/F3 viability inhibition as JAK2V617F counter-screen; CellTiter-Glo ATP luminescence; inhibition, % at 5.6 µM; actives 1.1% (n = 220,000); AID 1486;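 active = inhibition above a per-campaign cutoff, the mean inhibition of all tested compounds plus 3 SD, cut at about 27% in these data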;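 also: 0% = DMSO wells and 100% = JAK Inhibitor I control wells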
IEC-6 tox: IEC-6 cytotoxicity, counter-screen for KLF5 inhibitors; luminescence viability; inhibition, % at 5 µM; actives 0.78% (n = 290,000); AID 1825; in the data active = inhibition above about 22%;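 also: 0% = plate median of test compound wells and 100% = cytotoxic reference compound wells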
APP 5UTR inh: APP translation inhibition; SH-SY5Y APP 5'UTR-luciferase reporter, luminescence; inhibition, % at 2 µM; actives 0.82% (n = 190,000);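 active = inhibition above a set limit, derived from the sample mean plus 3 SD, cut at about 45% in these data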
KLF5 inh: inhibitors of KLF5 expression; DLD-1 KLF5 promoter-luciferase reporter, luminescence; inhibition, % at 5 µM; actives 0.23% (n = 290,000);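 active = inhibition above a per-plate limit of that plate's mean compound inhibition plus 3 SD, cut at about 60% in these data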;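 also: 0% = DMSO wells and 100% = LY294002 at 200 µM; higher means less KLF5 promoter-driven luciferase light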
aSyn UTR inh: MLPCN primary screen, SNCA 5' untranslated region. alpha-synuclein 5'UTR reporter, inhibitor activity. inhibition, % (tested at 7.5 µM). actives 0.82% (n = 300,000). AID 1813; in the data active = inhibition above about 60%;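 also: H4 neuroglioblastoma cells stably carrying SNCA 5'UTR luciferase fusion; 0% = DMSO wells and 100% = positive control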
Ba/F3 V617F tox: reduce viability of Ba/F3 cells dependent on JAK2V617F | Ba/F3 EpoR-JAK2V617F viability, ATP luminescence | inhibition, % at 5.6 µM | actives 1.1% (n = 220,000) | AID 1446;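 active = inhibition above the campaign mean plus 3 SD over all tested compounds, cut at about 24% in these data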;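 also: cytokine-independent growth of Ba/F3 cells driven by EpoR plus mutant JAK2; 0% = DMSO-treated cells and 100% = JAK inhibitor I control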
The depositor's hits bear a star.

Nc1c(Cl)ncnc1NCCc1ccc(O)cc1 was read as BaF3 tox 29*, IEC-6 tox 6, KLF5 inh -20, aSyn UTR inh -17 and Ba/F3 V617F tox 5.
Screening O=C(COC(=O)c1ccc(O)cc1O)Nc1cc(-c2ccccc2)nn1-c1ccccc1 returned aSyn UTR inh -14.
For Cc1c(NC(=O)c2cc3nc(-c4ccc(Br)cc4)cc(C(F)(F)F)n3n2)c(=O)n(-c2ccccc2)n1C the results were BaF3 tox 94*, IEC-6 tox 3, APP 5UTR inh 12, KLF5 inh -3, aSyn UTR inh 16 and Ba/F3 V617F tox 2.
O=[N+]([O-])c1cc2c(cc1/C=N\NS(=O)(=O)c1ccccc1)OCO2 was read as BaF3 tox -2, IEC-6 tox -6, APP 5UTR inh -2, KLF5 inh -21, aSyn UTR inh 17 and Ba/F3 V617F tox -3.
O=C(OCC(=O)N1CCCC1)c1cc(Cl)ccc1[N+](=O)[O-] was read as IEC-6 tox -12, KLF5 inh -47 and aSyn UTR inh -1.
CCOC(=O)N1CCN(C(=O)COC(=O)CSc2ccc([N+](=O)[O-])cc2)CC1 was read as aSyn UTR inh 2.
CCCCC(=NCCc1c(C)[nH]c2ccc(OC)cc12)C1=C(O)CC(c2ccccc2)CC1=O (centres undefined) was read as BaF3 tox 4, IEC-6 tox 1, APP 5UTR inh 78*, KLF5 inh 9, aSyn UTR inh 119* and Ba/F3 V617F tox -3.
`Cn1c(-c2ccccc2)cnc1SCC(=O)N1CCCc2ccccc21` gave BaF3 tox 4, IEC-6 tox -8, APP 5UTR inh 10, KLF5 inh -15, aSyn UTR inh 13 and Ba/F3 V617F tox -2.
For COc1ccc(C(=O)NNC(=S)NC(=O)/C=C/c2cccs2)cc1 the results were BaF3 tox 8, IEC-6 tox -4, APP 5UTR inh 34, KLF5 inh -31, aSyn UTR inh 30 and Ba/F3 V617F tox -2.
For CCc1c(C)c(C#N)c2nc3ccccc3n2c1-n1nc(C)cc1C the results were BaF3 tox 0, IEC-6 tox 1, APP 5UTR inh -20, KLF5 inh 4, aSyn UTR inh -11 and Ba/F3 V617F tox -2.
`Nc1c(C(=O)NCc2ccccc2)sc2nc(N3CCOCC3)c3c(c12)CCCC3` gave BaF3 tox -2, IEC-6 tox -2, APP 5UTR inh 6, KLF5 inh -28, aSyn UTR inh 65* and Ba/F3 V617F tox -3.
Screening COc1cc(C(=O)NC2CCCc3ccccc32)cc(OC)c1OC (centres undefined) returned IEC-6 tox -2, KLF5 inh -3 and aSyn UTR inh 10.
COc1ccc(C2NCCc3cc(OC)c(OC)cc32)cc1OC (centres undefined) was read as BaF3 tox 2, IEC-6 tox -1, APP 5UTR inh 59*, KLF5 inh -6, aSyn UTR inh -8 and Ba/F3 V617F tox 0.
Cc1cccc(C)c1NC(=O)Cn1cnc2c(=O)n(C)c(=O)n(C)c21 was read as BaF3 tox 1, IEC-6 tox -3, APP 5UTR inh 4, KLF5 inh -12, aSyn UTR inh 18 and Ba/F3 V617F tox -3.
COc1ccc(-c2cc(CCCC(=O)NCCc3ccccc3)no2)cc1 was read as BaF3 tox 4, IEC-6 tox 5, KLF5 inh -45, aSyn UTR inh -52 and Ba/F3 V617F tox 0.
COc1ccc(-c2c[n+](CC(=O)c3cccs3)c3n2CCC3)cc1 was read as BaF3 tox 29*, IEC-6 tox 2, KLF5 inh -8, aSyn UTR inh -11 and Ba/F3 V617F tox 19.
Screening Cc1ccc(CC(CC(=O)O)C(=O)NCc2ccccc2)cc1 (centres undefined) returned BaF3 tox 7, IEC-6 tox 2, KLF5 inh -19, aSyn UTR inh 11 and Ba/F3 V617F tox -2.
For O=C(O)c1ccccc1C(=O)N1CC=C(c2ccccc2)CC1 the results were BaF3 tox 38*, IEC-6 tox -2, APP 5UTR inh 4, KLF5 inh -35, aSyn UTR inh -12 and Ba/F3 V617F tox 16.
Cn1c(=O)n(C)c2cc(NS(=O)(=O)c3ccc(C(C)(C)C)cc3)ccc21 was read as BaF3 tox 30*, IEC-6 tox 9, APP 5UTR inh 0, KLF5 inh -22, aSyn UTR inh -23 and Ba/F3 V617F tox 12.
`O=C(CSc1nccn1Cc1ccccc1)NC1CCCC1` gave IEC-6 tox 1, KLF5 inh -36 and aSyn UTR inh -24.
`Cc1ccc(C(NC(=O)C(C)C)c2cc([N+](=O)[O-])c3cccnc3c2O)cc1` (centres undefined) gave BaF3 tox 2, IEC-6 tox -2, APP 5UTR inh 2, KLF5 inh -24, aSyn UTR inh -29 and Ba/F3 V617F tox -6.
